Laboratory results taken from PubChem BioAssay (NCATS).
Where “and” joins values, the source holds several entries; their conditions need not be identical. Equal values may be shown once. Records with an inconclusive call do not appear. Calls of active or inactive are those of the source. Calls come from the whole dose curve; as a rule, active = well fitted inhibition curve with a large enough effect; inconclusive = small, poorly fitted or top-dose-only effect; inactive = flat fitted curve, though single readings scatter.

Tested on: HEK293
Assay: Cytotoxic Profiling of Annotated Libraries Using Quantitative High-Throughput Screening (AID 1296008); note: nearly all actives have a fitted effect of over 60% in size
Conditions: Five cell lines viability, CellTiter-Glo ATP luminescence, 48-72 h; max response: stronger effect = lower value
How it was run: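 Cells exposed to compounds for 48 or 72 hr at 37 degrees Celsius. Viability read as ATP-coupled luminescence with CellTiter-Glo after 10 min at room temperature.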
% is set by controls: 0 for no effect and ±100 for the full control effect; potency is the fitted concentration of half-maximal effect.

| SMILES | Potency | max response |
| --- | --- | --- |
| CCN1CCN(CC(=O)Nc2ccc(-c3cccc4c(=O)cc(N5CCOCC5)oc34)c3sc4ccccc4c23)CC1 | 1.18 µM (active) | – |
| Nc1cccc(-c2cc3c(Oc4cccc(O)c4)ncnc3[nH]2)c1 | 20.9 µM (active) and 18.4 µM (active) | – |
| COc1cc(C(=O)N2CCC(N3CCN(C)CC3)CC2)ccc1Nc1ncc2c(n1)N(C)c1ccccc1C(=O)N2C | 11.8 µM (active) and 9.2 µM (active) | – |
| COC(=O)C[C@](O)(CCCC(C)(C)O)C(=O)O[C@@H]1C(OC)=C[C@]23CCCN2CCc2cc4c(cc2[C@H]13)OCO4 | – | -7.61% (inactive) |
| CC(C)C[C@H](NC(=O)CNC(=O)c1cc(Cl)ccc1Cl)B(O)O | 1.18 µM (active) | – |
| NC(=O)c1cccc2cn(-c3ccc([C@@H]4CCCNC4)cc3)nc12 | 6.51 µM (active) | – |
| Nc1ccc(C(=O)c2cc3c(ccc4ccccc43)[nH]2)cc1 | 2.96 µM (active) | – |
| C[C@@]12O[C@@H](C[C@]1(O)CO)n1c3ccccc3c3c4c(c5c6ccccc6n2c5c31)CNC4=O | 4.18 µM (active) | – |
| Cc1cnc(Nc2ccc(F)cc2Cl)nc1-c1c[nH]c(C(=O)N[C@H](CO)c2cccc(Cl)c2)c1 | – | -111% (inactive) |
| CN1CCN(c2cc(C(=O)Nc3ccc4c(c3)-c3c(c(C(N)=O)nn3-c3ccc(F)cc3)CC4)c(Cl)cn2)CC1 | 20.9 µM (active) | – |
| Cc1ccc(S(=O)(=O)Nc2cc(Cl)ccc2C(=O)Nc2nc(-c3ccccc3)cs2)cc1 | 11.8 µM (active) | – |
| CN[C@H]1CCc2cc(OC)c(OC)c(OC)c2-c2ccc(OC)c(=O)cc21 | 0.0015 µM (active) | – |
| COc1cc(C)c(Sc2cnc(NC(=O)c3ccc(CNC(C)C(C)C)cc3)s2)cc1C(=O)N1CCN(C(C)=O)CC1 (stereo not drawn) | 14.8 µM (active) and 11.6 µM (active) | – |
| C[C@@H]1CN(CC(=O)Nc2ccc3c(c2)Cc2cccc(-c4cc(=O)cc(N5CCOCC5)o4)c2S3)C[C@H](C)O1 | 18.7 µM (active) | – |
| c1cc(-c2cnn3cc(-c4ccc(OCCN5CCCCC5)cc4)cnc23)ccn1 | 3.32 µM (active) | – |
| COc1c(OCCCN2CCOCC2)ccc2c3n(c(=NC(=O)c4cnc(N)nc4)nc12)CCN3 | 363 nM (active) and 42.2 nM (active) | – |
| O=c1[nH]c(=O)n(C2CCCO2)cc1F (stereo not drawn) | – | -0.0583% (inactive) |

| SMILES | Potency | max response |
| --- | --- | --- |
| CN1CCC(CNc2ccc3ncc(-c4cccc(OC(F)(F)F)c4)n3n2)CC1 | 23.5 µM (active) | – |
| CCC1=C[C@@H]2CN(C1)Cc1c([nH]c3ccccc13)[C@@](C(=O)OC)(c1cc3c(cc1OC)N(C)[C@@H]1[C@@](O)(C(=O)OC)[C@H](OC(C)=O)[C@]4(CC)C=CCN5CC[C@]31[C@@H]54)C2 | 0.0235 µM (active) | – |
| CCN(CC)CCNC(=O)c1ccc2nc(-c3ccccc3)c(-c3ccc(CN4CCC(n5c(=O)[nH]c6ccccc65)CC4)cc3)nc2c1 | 2.96 µM (active) and 8.2 µM (active) | – |
| CC(C)=CCCC(C)=CCCC(C)=CCSc1ccccc1C(=O)O | 1.66 µM (active) | – |
| CCN(CC)CCCCNc1ncc2cc(-c3cc(OC)cc(OC)c3)c(NC(=O)NC(C)(C)C)nc2n1 | 4.18 µM (active) | – |
| COC(=O)[C@]12CCC(C)(C)C[C@@H]1[C@@H]1C(=O)C=C3[C@@]4(C)C=C(C#N)C(=O)C(C)(C)[C@@H]4CC[C@@]3(C)[C@]1(C)CC2 | 2.96 µM (active) | – |
| Cc1ccc(-c2ncn(-c3ccc(Nc4nccc(-c5cccc(N6CCOCC6)c5)n4)cc3)n2)cn1 | 0.332 µM (active) | – |
| CC(C)c1cc(-c2n[nH]c(=O)n2-c2ccc3c(ccn3C)c2)c(O)cc1O | 46.9 nM (active) and 41.1 nM (active) | – |
| O=C(O)c1ccc2c(c1)nc(Nc1cccc(Cl)c1)c1ccncc12 | 10.3 µM (active) | – |
| Cc1cn2c(-c3cn[nH]c3)cnc2c(Nc2ccc(C(=O)N3CCNCC3)cc2F)n1 | 16.4 µM (active) | – |
| COc1cc2c(NC3CCN(C(C)C)CC3)nc(C3CCCCC3)nc2cc1OCCCN1CCCC1 | 7.43 µM (active) and 5.8 µM (active) | – |
| O=C(NC1CCNCC1)c1[nH]ncc1NC(=O)c1c(Cl)cccc1Cl | 0.264 µM (active) | – |
| Cc1cccc(C=NNc2cc(N3CCOCC3)nc(OCCc3ccccn3)n2)c1 | 5.9 µM (active) | – |
| COc1cccc2c(NCc3ccccc3)nc(-n3c(N)nc4ccccc43)nc12 | 7.43 µM (active) and 11.6 µM (active) | – |
| Cc1cc(C(=O)N2CCN(c3cccc(Cl)c3)CC2)n(-c2ccccc2)n1 | 526 nM (active) and 1.46 µM (active) | – |
| CN(C)CCCN=c1c2ccccc2n(C)c2[nH]c(=O)n(C)c(=O)c12 | 5.26 µM (active) | – |
